These results are taken from PubChem BioAssay (EPA / NIEHS).

A word on the AC50: it is the concentration at which the activity in the assay is half-maximal.

Common to all, as to details: mRNA level, 48 h; actives raise or lower the signal
Read-out in test [1]: Insulin-like growth factor-binding protein 1 (IGFBP1), IGFBP1 (gene 3484)
Briefly: LTEA_HepaRG_IGFBP1: Life Technologies and Expression Analysis (LTEA) Assay for Insulin-like growth factor-binding protein 1 (IGFBP1) using HepaRG (AID 2283508). In short, it runs like this:
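Differentiated human HepaRG cells in serum-free induction medium were exposed in duplicate for 48 h to eight concentrations, top 100 uM with half-log dilutions, in 0.5% DMSO. Transcript levels came from qRT-PCR normalised to ACTB, GAPDH and POLR2A, fitted bidirectionally against DMSO.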

Read-out in test [2]: Interleukin 6 (IL6), IL6 (gene 3569)
Briefly: LTEA_HepaRG_IL6: Life Technologies and Expression Analysis (LTEA) Assay for Interleukin 6 (IL6) using HepaRG (AID 2283509). In short, it runs like this: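 HepaRG cells exposed in duplicate for 48 h to eight half-log concentrations, top 100 uM, in 0.5% DMSO serum-free induction medium. mRNA measured by qRT-PCR, normalized to ACTB, GAPDH and POLR2A. Bidirectional fit versus DMSO.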

Read-out in test [3]: Interleukin 6 Receptor (IL6R), IL6R (gene 3570)
In words: LTEA_HepaRG_IL6R: Life Technologies and Expression Analysis (LTEA) Assay for Interleukin 6 Receptor (IL6R) using HepaRG (AID 2283510). In short, it runs like this:
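Concentration-response in human liver HepaRG cells: eight concentrations from 100 uM downward by half-logs, 48 h exposure, 0.5% DMSO vehicle. IL6R mRNA change measured by qRT-PCR and fitted in both directions relative to vehicle.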

Read-out in test [4]: Potassium channel subfamily K member 1 (KCNK1), KCNK1 (gene 3775)
Briefly: LTEA_HepaRG_KCNK1: Life Technologies and Expression Analysis (LTEA) Assay for Potassium channel subfamily K member 1 (KCNK1) using HepaRG (AID 2283511). In short, it runs like this: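 Differentiated HepaRG cells, 48 h exposure in serum-free induction medium with 0.5% DMSO; 8 concentrations, half-log from 100 uM, duplicate. KCNK1 mRNA by qRT-PCR, normalized to ACTB, GAPDH, POLR2A; bidirectional fit vs DMSO.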

Read-out in test [5]: Keratin 19 (KRT19), KRT19 (gene 3880)
Briefly: LTEA_HepaRG_KRT19: Life Technologies and Expression Analysis (LTEA) Assay for Keratin 19 (KRT19) using HepaRG (AID 2283512). In short, it runs like this:
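Differentiated human HepaRG cells, plated 48 h, were exposed in duplicate for 48 h in serum-free induction medium to eight half-log concentrations up to 100 uM in 0.5% DMSO. KRT19 mRNA was quantified by qRT-PCR, normalized to ACTB, GAPDH and POLR2A, and fitted bidirectionally versus DMSO.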

Read-out in test [6]: JUN Transcription Factor, JUN (gene 3725)
In words: LTEA_HepaRG_JUN: Life Technologies and Expression Analysis (LTEA) Assay for JUN Transcription Factor using HepaRG (AID 2283513). In short, it runs like this: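 Human HepaRG liver cells receive test chemicals in 0.5% DMSO for 48 h across an eight-point range topping at 100 uM. Expression changes in JUN are scored in both directions against the DMSO vehicle.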

Read-out in test [7]: Lipase C (LIPC), LIPC (gene 3990)
In words: LTEA_HepaRG_LIPC: Life Technologies and Expression Analysis (LTEA) Assay for Lipase C (LIPC) using HepaRG (AID 2283514). In short, it runs like this:
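HepaRG cells, 48 h after plating, treated in duplicate for 48 h in serum-free induction medium over 8 half-log concentrations from 100 uM, 0.5% DMSO. LIPC mRNA by TaqMan qRT-PCR normalized to ACTB/GAPDH/POLR2A; bidirectional fit versus DMSO.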

Read-out in test [8]: Lipoprotein lipase (LPL), LPL (gene 4023)
Briefly: LTEA_HepaRG_LPL: Life Technologies and Expression Analysis (LTEA) Assay for Lipoprotein lipase (LPL) using HepaRG (AID 2283515). In short, it runs like this: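 Differentiated HepaRG cells, plated 48 h, then exposed 48 h in serum-free induction medium to 8 concentrations (top 100 uM, half-log steps) in 0.5% DMSO, duplicate. LPL mRNA measured by qRT-PCR, normalized to ACTB, GAPDH and POLR2A.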

Read-out in test [9]: MicroRNA 122 (MIR122), gene 406906
Briefly: LTEA_HepaRG_MIR122: Life Technologies and Expression Analysis (LTEA) Assay for MicroRNA 122 (MIR122) using HepaRG (AID 2283516). Note: the transcript read is the microRNA miR-122. In short, it runs like this:
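HepaRG, 48 h exposure, 8-pt half-log from 100 uM, 0.5% DMSO; TaqMan qRT-PCR; bidirectional fit vs DMSO.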

Read-out in test [10]: matrix metalloproteinase-10 (MMP10), MMP10 (gene 4319)
Briefly: LTEA_HepaRG_MMP10: Life Technologies and Expression Analysis (LTEA) Assay for matrix metalloproteinase-10 (MMP10) using HepaRG (AID 2283517). In short, it runs like this: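 Differentiated HepaRG cells in serum-free induction medium exposed 48 h in duplicate to 8-point half-log series up to 100 uM in 0.5% DMSO. mRNA quantified by qRT-PCR, normalised to ACTB, GAPDH, POLR2A; bidirectional fit versus DMSO.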

Read-out in the next test: MYC, MYC (gene 4609)
Briefly: LTEA_HepaRG_MYC: Life Technologies and Expression Analysis (LTEA) Assay for MYC using HepaRG (AID 2283518). In short, it runs like this:
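Differentiated human HepaRG cells, plated 48 h then switched to serum-free induction medium, were exposed in duplicate for 48 h to 8-point half-log series up to 100 uM in 0.5% DMSO. MYC mRNA measured by qRT-PCR, normalized to ACTB/GAPDH/POLR2A.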

Read-out in test [11]: matrix metalloproteinase-3 (MMP3), MMP3 (gene 4314)
Briefly: LTEA_HepaRG_MMP3: Life Technologies and Expression Analysis (LTEA) Assay for matrix metalloproteinase-3 (MMP3) using HepaRG (AID 2283519). In short, it runs like this: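 HepaRG cells (~100,000/well) in serum-free induction medium were dosed in duplicate for 48 h with an 8-point half-log series from 100 uM, 0.5% DMSO. MMP3 mRNA was quantified by Fluidigm TaqMan qRT-PCR, normalized to three housekeeping genes.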

Read-out in test [12]: Paternally Expressed 10 (PEG10), PEG10 (gene 23089)
Briefly: LTEA_HepaRG_PEG10: Life Technologies and Expression Analysis (LTEA) Assay for Paternally Expressed 10 (PEG10) using HepaRG (AID 2283520). In short, it runs like this: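 Chemicals tested on HepaRG cells for 48 h, highest concentration 100 uM. PEG10 expression assessed by qRT-PCR relative to DMSO control.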

Read-out in test [13]: Protein phosphatase 2A (PPP2R4), PTPA (gene 5524)
Briefly: LTEA_HepaRG_PPP2R4: Life Technologies and Expression Analysis (LTEA) Assay for Protein phosphatase 2A (PPP2R4) using HepaRG (AID 2283522). In short, it runs like this: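 Gene-expression endpoint in HepaRG hepatic cells: 48 h treatment across eight half-log concentrations up to 100 uM in 0.5% DMSO. PPP2R4 mRNA by qRT-PCR, normalized to three endogenous control genes.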

Read-out in test [14]: Phosphatase and tensin (PTEN), PTEN (gene 5728)
Briefly: LTEA_HepaRG_PTEN: Life Technologies and Expression Analysis (LTEA) Assay for Phosphatase and tensin (PTEN) using HepaRG (AID 2283523). In short, it runs like this: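 HepaRG cells, 48 h after plating, exposed in duplicate for 48 h in serum-free induction medium to 8 half-log concentrations up to 100 uM (0.5% DMSO). PTEN mRNA by qRT-PCR, normalized to ACTB, GAPDH, POLR2A; bidirectional fit versus DMSO.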

Read-out in test [15]: solute carrier (SLC22A1), SLC22A1 (gene 6580)
Briefly: LTEA_HepaRG_SLC22A1: Life Technologies and Expression Analysis (LTEA) Assay for solute carrier (SLC22A1) using HepaRG (AID 2283524). In short, it runs like this: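 Differentiated human HepaRG cells in serum-free induction medium, exposed 48 h in duplicate to 8-point half-log series from 100 µM top in 0.5% DMSO. SLC22A1 mRNA by TaqMan qRT-PCR normalized to ACTB, GAPDH, POLR2A; bidirectional fit versus DMSO.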

Read-out in test [16]: Pyruvate Dehydrogenase Kinase 4 (PDK4), PDK4 (gene 5166)
In words: LTEA_HepaRG_PDK4: Life Technologies and Expression Analysis (LTEA) Assay for Pyruvate Dehydrogenase Kinase 4 (PDK4) using HepaRG (AID 2283525). In short, it runs like this:
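HepaRG cells plated 48 h, then switched to serum-free induction medium and exposed in duplicate for 48 h to 8 half-log concentrations from 100 uM in 0.5% DMSO. PDK4 mRNA measured by qRT-PCR, normalized to ACTB, GAPDH and POLR2A; bidirectional fit versus DMSO.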

Read-out in test [17]: NAD(P)H dehydrogenase [quinone] 1 (NQO1), NQO1 (gene 1728)
Briefly: LTEA_HepaRG_NQO1: Life Technologies and Expression Analysis (LTEA) Assay for NAD(P)H dehydrogenase [quinone] 1 (NQO1) using HepaRG (AID 2283526). In short, it runs like this:
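Human HepaRG hepatic cells received chemicals for 48 h in serum-free induction medium with 0.5% DMSO, up to 100 uM. Expression was assessed by TaqMan qRT-PCR against housekeeping controls and fitted bidirectionally against DMSO.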

Read-out in test [18]: Nuclear factor erythroid 2-related factor 2 (Homo sapiens) (UniProt Q16236)
In words: LTEA_HepaRG_NFE2L2: Life Technologies and Expression Analysis (LTEA) Assay for Nuclear factor erythroid 2-related factor 2 (NFE2L2) Transcription Factor using HepaRG (AID 2283527).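 Note: TaqMan qRT-PCR transcript level normalised to ACTB GAPDH and POLR2A housekeeping genes.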 In short, it runs like this:
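Differentiated human HepaRG cells, serum-free induction medium, exposed 48 h in duplicate to eight half-log concentrations up to 100 uM in 0.5% DMSO. NFE2L2 mRNA by Fluidigm TaqMan qRT-PCR, normalised to ACTB, GAPDH, POLR2A; bidirectional change versus DMSO.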

Activity calls are given as the source filed them. Rule for the calls: active = hit-call score of the fitted dose curve at least 0.9, where 1 is the maximum; inactive = score below 0.9.

Nuclear factor erythroid 2-related factor 2 (Homo sapiens), sequence (Q16236 whole entry, looked up): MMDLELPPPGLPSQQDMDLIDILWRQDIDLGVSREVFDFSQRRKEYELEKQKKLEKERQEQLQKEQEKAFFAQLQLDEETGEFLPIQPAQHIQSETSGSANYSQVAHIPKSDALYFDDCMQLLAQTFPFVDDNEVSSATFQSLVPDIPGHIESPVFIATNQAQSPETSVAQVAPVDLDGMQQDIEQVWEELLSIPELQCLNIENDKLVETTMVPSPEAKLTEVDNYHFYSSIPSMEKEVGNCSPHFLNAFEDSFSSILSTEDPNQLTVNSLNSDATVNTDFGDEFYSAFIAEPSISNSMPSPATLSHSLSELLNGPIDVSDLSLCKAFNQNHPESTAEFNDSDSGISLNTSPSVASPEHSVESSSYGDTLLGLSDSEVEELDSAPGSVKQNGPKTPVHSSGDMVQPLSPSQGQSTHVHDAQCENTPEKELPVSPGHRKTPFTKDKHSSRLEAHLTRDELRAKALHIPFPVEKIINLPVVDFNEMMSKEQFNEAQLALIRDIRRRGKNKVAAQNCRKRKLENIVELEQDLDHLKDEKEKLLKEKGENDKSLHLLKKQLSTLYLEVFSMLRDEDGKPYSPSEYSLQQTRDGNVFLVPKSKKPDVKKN

As to `CN(C)c1nc(=O)n(C2CCCCC2)c(=O)n1C`, the call in test [1], in test [2], in test [3], in [4], in test [5] and in test [6] was inactive. For the same molecule, the outcome in test [8] is “inactive”; in test [9], “inactive”; in test [10] it was “inactive”; in the test with MYC, MYC (gene 4609), “inactive”; in test [11] it was “inactive”; in [12], “inactive”. Also, the result in test [13], in test [14], in [15], in [16] and in test [17] was inactive. In addition, the half-maximal activity concentration (AC50) in test [7] was 12 µM (active).

As to `CCOP(=S)(OCC)SCSC(C)(C)C`, the outcome in test [1], in test [2], in test [3], in test [4], in test [5] and in test [6] was inactive. Besides, the outcome in test [7] is “inactive”; in test [8], “inactive”; in test [9], “inactive”; in [10], “inactive”; with MYC, MYC (gene 4609), “inactive”; in test [11] it was “inactive”. Besides, the result in test [13], in [14], in test [15] and in test [17] was inactive. Moreover, the concentration at half-maximal activity (AC50) was 50 µM (active) in test [12] and 18 µM (active) in test [16].

For `COc1ccc(O)c(C(C)(C)C)c1`, the molecule was classed as inactive in test [1], in test [2], in test [3], in test [4], in [5] and in test [6]. Further, the outcome in test [7] was “inactive”; in [8], “inactive”; in test [9], “inactive”; in [10], “inactive”; in the test with MYC, MYC (gene 4609) it was “inactive”; in [11], “inactive”. For the same molecule, the molecule was classed as inactive in test [12], in [13], in [14], in test [16], in [17] and in test [18].
